Drawing on article PMC7862700, “An all-to-all approach to the identification of sequence-specific readers for epigenetic DNA modifications on cytosine”, this text covers binding signal for 1 sequence.

Common to all, as to experiment: DAPPL (digital affinity profiling via proximity ligation, sequencing); 10 mM Tris-HCl pH 7.5, 50 mM NaCl, 1 mM DTT, 4% glycerol, room temperature, 30 min; GST-TFs on glutathione beads, 16-mer random dsDNA library, 0.1% formaldehyde crosslink after washing; high values mean tight binding
Holding throughout (details): protein: recombinant; tags: N-terminal GST; dsDNA, one strand shown

For experiment [1], the target named is T1, FLI1 (Homo sapiens, UniProt Q01543 1-452).
T1 sequence: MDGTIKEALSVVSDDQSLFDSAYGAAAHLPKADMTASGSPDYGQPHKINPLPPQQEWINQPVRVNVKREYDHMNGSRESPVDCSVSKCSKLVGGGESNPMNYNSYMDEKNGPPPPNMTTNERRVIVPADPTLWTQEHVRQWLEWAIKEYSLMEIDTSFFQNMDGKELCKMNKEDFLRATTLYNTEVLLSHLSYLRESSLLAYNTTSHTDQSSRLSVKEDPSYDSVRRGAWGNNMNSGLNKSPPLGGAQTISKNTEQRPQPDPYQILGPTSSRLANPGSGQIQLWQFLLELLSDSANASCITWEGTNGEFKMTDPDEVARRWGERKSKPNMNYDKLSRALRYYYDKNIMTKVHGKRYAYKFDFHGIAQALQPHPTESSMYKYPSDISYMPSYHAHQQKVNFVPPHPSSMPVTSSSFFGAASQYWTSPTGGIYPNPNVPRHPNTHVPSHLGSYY
In outline:
(§1)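 Pools of DNA-barcoded human transcription factors, expressed in yeast as GST fusions on glutathione beads and combined with a tag-only sample, were incubated with 200 nmole of a 16-mer random double-stranded DNA library. Incubation took 30 min at room temperature in Tris/NaCl/DTT/glycerol buffer and was followed by washing, 0.1% formaldehyde crosslinking, proximity ligation (BsaI/T4 ligase, 1 h, 37 °C), PCR amplification and sequencing on an Illumina NextSeq500. Binding signal is the ratio of a hexamer's read frequency for a factor to its frequency for the tag-only sample.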

For experiment [2], the target named is T2, GABPA (Homo sapiens, UniProt Q06546 1-454).
T2 sequence: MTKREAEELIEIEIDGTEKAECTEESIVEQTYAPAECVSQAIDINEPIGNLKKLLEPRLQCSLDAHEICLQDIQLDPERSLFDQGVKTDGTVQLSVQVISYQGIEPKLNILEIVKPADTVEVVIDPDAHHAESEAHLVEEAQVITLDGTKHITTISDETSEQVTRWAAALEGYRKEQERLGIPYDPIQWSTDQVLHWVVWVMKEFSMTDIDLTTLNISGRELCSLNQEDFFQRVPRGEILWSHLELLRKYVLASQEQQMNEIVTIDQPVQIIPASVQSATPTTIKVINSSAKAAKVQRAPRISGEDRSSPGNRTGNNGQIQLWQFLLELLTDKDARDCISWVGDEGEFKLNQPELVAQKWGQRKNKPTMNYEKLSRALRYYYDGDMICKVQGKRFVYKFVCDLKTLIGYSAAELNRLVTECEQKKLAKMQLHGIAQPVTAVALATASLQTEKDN
An outline of the steps:
as §1

The target in experiment [3] is T3, ERG (Homo sapiens, UniProt P11308 1-479).
T3 sequence: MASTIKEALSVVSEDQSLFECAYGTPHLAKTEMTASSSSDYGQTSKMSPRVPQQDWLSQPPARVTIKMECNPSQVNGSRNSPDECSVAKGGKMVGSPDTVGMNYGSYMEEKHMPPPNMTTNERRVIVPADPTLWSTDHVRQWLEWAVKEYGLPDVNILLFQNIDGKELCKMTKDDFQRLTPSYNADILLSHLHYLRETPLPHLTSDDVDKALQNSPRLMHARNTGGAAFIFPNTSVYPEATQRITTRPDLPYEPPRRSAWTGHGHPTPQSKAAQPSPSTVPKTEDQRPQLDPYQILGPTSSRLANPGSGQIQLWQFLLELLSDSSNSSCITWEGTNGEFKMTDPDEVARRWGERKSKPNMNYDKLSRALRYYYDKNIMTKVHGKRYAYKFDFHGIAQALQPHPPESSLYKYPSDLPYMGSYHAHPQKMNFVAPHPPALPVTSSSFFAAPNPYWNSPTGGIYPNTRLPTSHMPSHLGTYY
In outline:
as §1

Experiment [4] deals with ELF1 (Homo sapiens, UniProt P32519 1-619). In outline: as §1
Sequence of ELF1 (P32519 whole entry): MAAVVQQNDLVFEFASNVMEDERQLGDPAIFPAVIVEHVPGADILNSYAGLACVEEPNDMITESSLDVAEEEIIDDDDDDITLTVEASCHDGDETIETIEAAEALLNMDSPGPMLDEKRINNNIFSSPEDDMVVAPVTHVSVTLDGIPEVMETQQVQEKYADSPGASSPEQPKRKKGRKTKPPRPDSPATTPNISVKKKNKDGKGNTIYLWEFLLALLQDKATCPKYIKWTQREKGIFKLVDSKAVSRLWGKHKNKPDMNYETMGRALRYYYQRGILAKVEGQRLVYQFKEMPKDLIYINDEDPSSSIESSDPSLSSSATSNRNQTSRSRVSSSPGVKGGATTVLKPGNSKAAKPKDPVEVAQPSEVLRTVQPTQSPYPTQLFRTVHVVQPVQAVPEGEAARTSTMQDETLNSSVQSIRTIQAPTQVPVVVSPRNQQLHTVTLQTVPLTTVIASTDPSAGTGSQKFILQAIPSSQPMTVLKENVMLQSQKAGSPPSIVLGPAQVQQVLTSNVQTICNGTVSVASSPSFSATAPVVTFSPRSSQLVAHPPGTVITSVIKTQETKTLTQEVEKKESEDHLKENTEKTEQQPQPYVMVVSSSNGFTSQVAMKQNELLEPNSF
Experiment [5] concerns the target T4, EHF (Homo sapiens, UniProt Q9NZC4 1-300).
T4 sequence: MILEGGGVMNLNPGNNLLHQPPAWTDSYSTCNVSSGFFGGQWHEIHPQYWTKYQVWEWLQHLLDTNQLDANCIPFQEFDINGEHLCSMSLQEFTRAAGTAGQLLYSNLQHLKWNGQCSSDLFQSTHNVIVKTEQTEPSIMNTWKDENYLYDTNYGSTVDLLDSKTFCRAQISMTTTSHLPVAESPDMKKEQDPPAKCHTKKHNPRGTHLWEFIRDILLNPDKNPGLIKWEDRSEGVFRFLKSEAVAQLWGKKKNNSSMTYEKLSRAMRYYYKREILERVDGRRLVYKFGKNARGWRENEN
An outline of the steps:
as §1

Experiment [6] deals with SPI1 (Homo sapiens, UniProt P17947 1-270). In outline:
as §1

Experiment [7] has as its target SPIB (Homo sapiens, UniProt Q01892 1-262). In outline:
as §1

Experiment [8] concerns the target T5, FEV (Homo sapiens, UniProt Q99581 1-238).
T5 sequence: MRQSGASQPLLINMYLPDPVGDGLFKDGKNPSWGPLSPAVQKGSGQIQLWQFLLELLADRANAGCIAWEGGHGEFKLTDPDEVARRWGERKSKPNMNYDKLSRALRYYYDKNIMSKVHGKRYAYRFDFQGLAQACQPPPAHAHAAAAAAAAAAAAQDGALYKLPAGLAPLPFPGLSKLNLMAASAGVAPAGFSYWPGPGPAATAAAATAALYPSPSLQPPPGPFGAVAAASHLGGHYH
In outline: as §1

Experiment [9] concerns the target ETV5 (Homo sapiens, UniProt P41161 1-510). In outline:
as §1

In experiment [10] the target is T6, SPIC (Homo sapiens, UniProt Q8N5J4 1-248).
T6 sequence: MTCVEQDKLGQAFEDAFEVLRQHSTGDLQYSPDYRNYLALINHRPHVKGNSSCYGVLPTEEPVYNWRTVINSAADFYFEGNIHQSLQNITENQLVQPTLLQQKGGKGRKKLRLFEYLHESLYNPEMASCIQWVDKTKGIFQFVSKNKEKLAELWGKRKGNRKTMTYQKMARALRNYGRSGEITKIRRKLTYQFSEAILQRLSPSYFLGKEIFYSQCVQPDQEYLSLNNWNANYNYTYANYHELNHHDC
An outline of the steps: as §1

For experiment [11], the target named is ELF4 (Homo sapiens, UniProt Q99607 1-663). An outline of the steps: as §1
Sequence of ELF4 (Q99607 whole entry): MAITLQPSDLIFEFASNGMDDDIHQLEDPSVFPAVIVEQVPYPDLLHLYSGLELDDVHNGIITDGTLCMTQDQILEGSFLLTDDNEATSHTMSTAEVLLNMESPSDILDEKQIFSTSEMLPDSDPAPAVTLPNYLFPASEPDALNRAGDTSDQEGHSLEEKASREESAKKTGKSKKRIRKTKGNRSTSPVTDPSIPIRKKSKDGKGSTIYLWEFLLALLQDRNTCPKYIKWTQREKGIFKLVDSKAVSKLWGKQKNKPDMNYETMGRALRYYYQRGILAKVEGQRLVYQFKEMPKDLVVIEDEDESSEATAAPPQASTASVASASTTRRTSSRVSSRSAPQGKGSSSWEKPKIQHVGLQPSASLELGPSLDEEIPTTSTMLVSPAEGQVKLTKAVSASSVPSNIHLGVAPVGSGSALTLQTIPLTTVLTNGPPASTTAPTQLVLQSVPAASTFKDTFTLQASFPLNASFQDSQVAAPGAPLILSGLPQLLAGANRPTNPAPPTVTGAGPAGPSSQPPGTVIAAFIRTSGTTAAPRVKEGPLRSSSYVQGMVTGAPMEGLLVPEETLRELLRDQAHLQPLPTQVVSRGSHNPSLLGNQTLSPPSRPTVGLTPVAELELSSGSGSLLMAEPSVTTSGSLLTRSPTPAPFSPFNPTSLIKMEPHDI
Experiment [12] has as its target ETV1 (Homo sapiens, UniProt P50549 1-477). An outline of the steps:
as §1

In experiment [13] the target is T7, ERF (Homo sapiens, UniProt P50548 1-548).
T7 sequence: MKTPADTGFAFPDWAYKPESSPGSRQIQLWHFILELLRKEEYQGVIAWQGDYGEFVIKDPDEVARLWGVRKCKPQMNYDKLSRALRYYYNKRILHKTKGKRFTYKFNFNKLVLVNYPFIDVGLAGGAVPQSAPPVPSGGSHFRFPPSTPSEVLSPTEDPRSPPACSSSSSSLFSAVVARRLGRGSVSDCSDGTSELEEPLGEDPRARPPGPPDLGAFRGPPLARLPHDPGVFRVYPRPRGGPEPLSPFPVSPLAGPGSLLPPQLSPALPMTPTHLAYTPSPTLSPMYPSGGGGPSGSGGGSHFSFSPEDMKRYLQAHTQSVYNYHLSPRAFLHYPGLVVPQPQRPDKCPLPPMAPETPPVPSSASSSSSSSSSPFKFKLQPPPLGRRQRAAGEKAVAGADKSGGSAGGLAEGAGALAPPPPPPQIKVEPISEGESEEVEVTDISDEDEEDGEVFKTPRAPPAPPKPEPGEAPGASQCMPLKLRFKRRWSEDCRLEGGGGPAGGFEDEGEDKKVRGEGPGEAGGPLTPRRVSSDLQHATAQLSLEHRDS
An outline of the steps: as §1

Experiment [14] has as its target T8, ETV3L (Homo sapiens, UniProt Q6ZN32 1-361).
T8 sequence: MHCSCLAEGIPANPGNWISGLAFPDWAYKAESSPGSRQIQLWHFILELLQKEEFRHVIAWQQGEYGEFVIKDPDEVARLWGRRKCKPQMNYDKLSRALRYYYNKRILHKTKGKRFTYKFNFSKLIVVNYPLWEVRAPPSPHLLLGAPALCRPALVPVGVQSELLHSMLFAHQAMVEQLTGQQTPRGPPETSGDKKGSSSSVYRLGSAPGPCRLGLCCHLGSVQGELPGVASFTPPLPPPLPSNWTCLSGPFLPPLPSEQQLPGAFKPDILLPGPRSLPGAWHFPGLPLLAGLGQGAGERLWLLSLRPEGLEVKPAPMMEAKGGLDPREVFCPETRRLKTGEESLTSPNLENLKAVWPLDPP
In outline:
as §1

The target of experiment [15] is T9, ETS2 (Homo sapiens, UniProt P15036 1-469).
T9 sequence: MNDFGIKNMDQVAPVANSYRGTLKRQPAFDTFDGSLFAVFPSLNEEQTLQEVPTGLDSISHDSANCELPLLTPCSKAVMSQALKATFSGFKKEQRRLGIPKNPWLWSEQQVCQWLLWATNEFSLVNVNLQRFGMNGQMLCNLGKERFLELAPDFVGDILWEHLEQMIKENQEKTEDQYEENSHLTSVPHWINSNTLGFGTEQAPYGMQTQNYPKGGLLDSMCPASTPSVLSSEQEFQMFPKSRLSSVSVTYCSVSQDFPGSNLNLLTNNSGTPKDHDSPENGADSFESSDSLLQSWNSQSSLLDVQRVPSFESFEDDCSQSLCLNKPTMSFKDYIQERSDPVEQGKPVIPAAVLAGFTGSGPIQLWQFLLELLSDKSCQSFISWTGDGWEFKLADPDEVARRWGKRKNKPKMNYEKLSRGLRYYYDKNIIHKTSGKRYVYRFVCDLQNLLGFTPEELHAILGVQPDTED
In outline:
as §1

Experiment [16] deals with T10, SPDEF (Homo sapiens, UniProt O95238 1-335).
T10 sequence: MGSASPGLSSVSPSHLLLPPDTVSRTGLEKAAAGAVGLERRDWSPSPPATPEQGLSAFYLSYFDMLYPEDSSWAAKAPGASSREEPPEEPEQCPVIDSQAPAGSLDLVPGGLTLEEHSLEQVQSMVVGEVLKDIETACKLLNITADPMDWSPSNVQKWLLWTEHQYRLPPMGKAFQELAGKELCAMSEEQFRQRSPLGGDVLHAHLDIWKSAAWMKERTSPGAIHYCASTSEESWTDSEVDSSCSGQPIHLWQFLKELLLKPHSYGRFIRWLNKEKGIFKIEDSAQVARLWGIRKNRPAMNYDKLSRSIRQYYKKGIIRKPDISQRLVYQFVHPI
In outline:
as §1

For experiment [17], the target named is T11, ELF5 (Homo sapiens, UniProt Q9UKW6-2 1-255).
T11 sequence: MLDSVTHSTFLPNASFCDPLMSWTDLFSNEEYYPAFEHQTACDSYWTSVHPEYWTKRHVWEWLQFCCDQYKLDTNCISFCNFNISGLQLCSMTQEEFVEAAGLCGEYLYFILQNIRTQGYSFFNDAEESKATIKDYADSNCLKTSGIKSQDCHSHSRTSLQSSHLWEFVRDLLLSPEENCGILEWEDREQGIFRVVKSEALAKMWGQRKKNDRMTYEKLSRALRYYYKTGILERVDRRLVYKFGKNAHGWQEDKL
An outline of the steps:
as §1

The target of experiment [18] is T12, ETV3 (Homo sapiens, UniProt P41162-2 1-143).
T12 sequence: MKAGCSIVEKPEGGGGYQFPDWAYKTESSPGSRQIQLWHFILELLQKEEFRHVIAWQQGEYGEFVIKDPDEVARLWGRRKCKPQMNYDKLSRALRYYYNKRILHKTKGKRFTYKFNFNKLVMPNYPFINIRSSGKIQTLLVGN
In outline:
as §1

In experiment [19] the target is ETV6 (Homo sapiens, UniProt P41212 1-452). An outline of the steps: as §1
Sequence of ETV6 (P41212 whole entry): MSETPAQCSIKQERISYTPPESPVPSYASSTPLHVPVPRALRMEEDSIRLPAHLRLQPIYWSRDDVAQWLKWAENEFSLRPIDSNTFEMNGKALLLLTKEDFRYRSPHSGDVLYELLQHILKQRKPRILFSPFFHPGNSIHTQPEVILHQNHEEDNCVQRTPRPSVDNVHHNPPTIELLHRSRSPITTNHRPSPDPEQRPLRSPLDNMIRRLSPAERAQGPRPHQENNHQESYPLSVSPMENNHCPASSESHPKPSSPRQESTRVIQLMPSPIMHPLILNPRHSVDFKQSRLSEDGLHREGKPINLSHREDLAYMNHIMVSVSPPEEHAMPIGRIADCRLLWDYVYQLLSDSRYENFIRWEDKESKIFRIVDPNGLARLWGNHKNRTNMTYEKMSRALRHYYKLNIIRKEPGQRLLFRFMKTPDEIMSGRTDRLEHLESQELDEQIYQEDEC

Sequence of ETV1 (P50549 whole entry): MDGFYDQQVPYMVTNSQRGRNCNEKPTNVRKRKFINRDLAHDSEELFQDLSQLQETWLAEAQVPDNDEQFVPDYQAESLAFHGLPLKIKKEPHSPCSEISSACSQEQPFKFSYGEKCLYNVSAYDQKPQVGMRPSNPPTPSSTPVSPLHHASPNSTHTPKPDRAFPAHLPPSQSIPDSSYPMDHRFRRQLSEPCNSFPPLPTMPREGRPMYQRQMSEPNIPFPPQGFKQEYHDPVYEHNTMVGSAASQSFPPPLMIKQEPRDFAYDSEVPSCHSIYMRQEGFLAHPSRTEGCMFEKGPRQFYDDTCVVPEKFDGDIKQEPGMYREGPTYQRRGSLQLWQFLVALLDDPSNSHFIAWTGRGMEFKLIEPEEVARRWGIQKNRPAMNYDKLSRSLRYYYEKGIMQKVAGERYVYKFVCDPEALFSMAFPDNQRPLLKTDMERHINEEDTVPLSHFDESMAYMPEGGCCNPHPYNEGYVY
Sequence of SPIB (Q01892 whole entry): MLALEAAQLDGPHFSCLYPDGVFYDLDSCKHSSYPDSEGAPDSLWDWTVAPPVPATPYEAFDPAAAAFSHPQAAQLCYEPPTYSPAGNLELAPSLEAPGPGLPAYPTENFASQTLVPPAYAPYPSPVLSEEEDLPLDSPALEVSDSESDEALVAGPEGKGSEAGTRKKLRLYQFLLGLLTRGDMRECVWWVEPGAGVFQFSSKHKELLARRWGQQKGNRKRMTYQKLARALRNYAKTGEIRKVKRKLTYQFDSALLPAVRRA
Sequence of ETV5 (P41161 whole entry): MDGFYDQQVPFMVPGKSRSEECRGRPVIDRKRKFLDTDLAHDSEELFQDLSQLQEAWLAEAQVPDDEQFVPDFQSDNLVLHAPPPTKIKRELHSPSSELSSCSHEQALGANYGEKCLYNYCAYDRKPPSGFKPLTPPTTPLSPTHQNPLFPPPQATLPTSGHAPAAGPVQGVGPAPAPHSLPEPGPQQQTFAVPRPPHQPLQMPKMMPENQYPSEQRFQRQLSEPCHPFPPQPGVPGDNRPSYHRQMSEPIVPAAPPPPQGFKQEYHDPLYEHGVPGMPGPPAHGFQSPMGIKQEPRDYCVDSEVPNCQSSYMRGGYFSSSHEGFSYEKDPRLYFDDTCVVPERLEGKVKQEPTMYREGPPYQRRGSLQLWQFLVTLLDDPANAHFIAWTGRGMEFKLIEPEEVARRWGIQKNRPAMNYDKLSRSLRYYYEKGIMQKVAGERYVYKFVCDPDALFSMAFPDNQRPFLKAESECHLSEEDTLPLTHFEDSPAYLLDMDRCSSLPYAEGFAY

Turning to ATACCG, the binding signal in [1] was 1.16 fold enrichment (6-mer frequency, TF over GST control); in experiment [2], 1.02 fold enrichment (6-mer frequency, TF over GST control); in experiment [3], 1.16 fold enrichment (6-mer frequency, TF over GST control); in experiment [4], 1.11 fold enrichment (6-mer frequency, TF over GST control); in [5], 1.12 fold enrichment (6-mer frequency, TF over GST control); in [6] it was 1.06 fold enrichment (6-mer frequency, TF over GST control). In addition, the binding signal in experiment [7] is 1.12 fold enrichment (6-mer frequency, TF over GST control); in [8] it was 1.25 fold enrichment (6-mer frequency, TF over GST control); in experiment [9] it was 1.1 fold enrichment (6-mer frequency, TF over GST control); in [10] it was 1.05 fold enrichment (6-mer frequency, TF over GST control); in experiment [11], 1.12 fold enrichment (6-mer frequency, TF over GST control); in experiment [12] it was 1.14 fold enrichment (6-mer frequency, TF over GST control). Besides, the binding signal is 1.08 fold enrichment (6-mer frequency, TF over GST control) in [13]; 1.1 fold enrichment (6-mer frequency, TF over GST control) in [14]; 1.11 fold enrichment (6-mer frequency, TF over GST control) in [15]; 1.19 fold enrichment (6-mer frequency, TF over GST control) in experiment [16]; 1.13 fold enrichment (6-mer frequency, TF over GST control) in [17]; 1.2 fold enrichment (6-mer frequency, TF over GST control) in experiment [18]. Moreover, in experiment [19], the binding signal is 1.09 fold enrichment (6-mer frequency, TF over GST control).
